# Data taken from PubChem BioAssay.
# Calls of active or inactive are those of the source.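 Rule for the calls: active = viability loss from added drug above about 55%, and viability with drug at most 40%, in both replicates (limit read from the data, passing the limit was not always enough); inconclusive = both conditions met in only one replicate; inactive = neither replicate meets both conditions.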
# Assay: MRP1 drug-resistance reversers in H69AR cells – cell-based, doxorubicin co-treatment, pilot screen (AID 601)
# Conditions: H69AR cells + 2 uM doxorubicin, CellTiter-Glo, 72 h; at 10 µM; hits give high values
row,Compound,differential viability (reversal)
1,O=C(c1ccc2nc(N3CCCCC3)sc2c1)N1CCN(c2ccccn2)CC1,2.3% (inactive)
2,CC(C)CCNC(=O)Cn1c(NCCC(C)C)nc2c1c(=O)n(C)c(=O)n2C,-0.345% (inactive)
3,CC(=O)NC(C)c1nc2ccccc2n1C(C)C (centres undefined),12.4% (inactive)
4,NC(=O)CSc1cn(CCNC(=O)c2cccs2)c2ccccc12,1.49% (inactive)
5,Cc1cccc(C2CC(c3ccc(Cl)cc3)Nc3nc(N)nn32)c1 (centres undefined),-10.4% (inactive)
6,CCOC(=O)CN1CC23C=CC(O2)C(C(=O)Nc2ccc(C(C)=O)cc2)C3C1=O (centres undefined),2.38% (inactive)
7,CCCSc1nnc(N2C(=O)CC(c3ccsc3)C3=C2CCCC3=O)s1 (centres undefined),0.73% (inactive)
8,O=C(CN1CCN(Cc2ccc(F)cc2Cl)C1=O)NCCCN1CCOCC1,14% (inactive)
9,CN(C)CCCN1C(=O)CSC1c1ccccc1 (centres undefined),4.35% (inactive)
10,COC(=O)Cn1c(=O)c2c(nc3n2CC(C)CN3c2ccc(C)c(C)c2)n(C)c1=O (centres undefined),15.8% (inactive)
11,CCCSC1=C(C#N)C(c2cc(OC)ccc2OC)CC(=O)N1 (centres undefined),5.96% (inactive)
12,O=C(Nc1ccc(CN2CCOCC2)cc1)c1cc2ccccn2n1,-0.47% (inactive)
13,CCN(CC)CCn1c(=N)n(CCO)c2ccccc21,8.55% (inactive)
14,CCN(CCCNS(=O)(=O)c1ccc2c(c1)oc(=O)n2C)c1cccc(C)c1,5.6% (inactive)
15,COc1ccc(OC)c(C2=NOC(C(=O)Nc3c(C)n(C)n(-c4ccccc4)c3=O)C2)c1 (centres undefined),8.86% (inactive)
16,O=C(Cn1cc2c(n1)CCCCC2)N1CCc2ccccc2C1,3.17% (inactive)
17,Cn1c(=O)c2c(nc(SCCCC#N)n2Cc2c(F)cccc2Cl)n(C)c1=O,61.3% (active)
18,CCN1CCN(Cc2ccc(NC(=O)Nc3ccccc3)cc2)CC1,-0.57% (inactive)
19,CCOC(=O)N1CCN(Cc2nc3c(c(=O)n(C)c(=O)n3C)n2Cc2ccccc2)CC1,10.5% (inactive)
20,COCCCNC(=O)Cn1cc2c(n1)CCC(C)C2 (centres undefined),-1.69% (inactive)

row,Compound,differential viability (reversal)
1,C=CCc1ccccc1OCCCCN1CCCC1,-1.74% (inactive)
2,COc1ccc(OCC(=O)N2CC3(C)CC2CC(C)(C)C3)cc1 (centres undefined),17% (inactive)
3,O=C1c2ccccc2C(Nc2ccc(-c3nc4ccccc4[nH]3)cc2)N1Cc1ccco1 (centres undefined),15% (inactive)
4,CCCNc1nc(N2CCOCC2)nc(N2CCOCC2)n1,-3.39% (inactive)
5,COCCn1c(SCC(=O)Nc2ccc3c(c2)OCCO3)nc2c(c1=O)SC(C)C2 (centres undefined),-21.9% (inactive)
6,COc1ccc(NC(=O)C2CCCN2S(=O)(=O)c2cccc3cccnc23)c(OC)c1 (centres undefined),-0.87% (inactive)
7,CCOC(=O)Cn1ncc(-c2ccccc2)c1N,7.02% (inactive)
8,O=C(O)C1CC(=O)N(CCOc2ccccc2)C1 (centres undefined),-3.07% (inactive)
9,Cc1ccc(-n2c3c(cc(C(=O)NCCCN4CCOCC4)c2=O)C(=O)CC(C)(C)C3)cc1,-13% (inactive)
10,CCOC(=O)C1CCN(Cc2ccc(OC)c(C)c2OC)CC1,3.22% (inactive)
11,COc1ccc(C(C)N2CC34C=CC(O3)C(C(=O)OCC(C)C)C4C2=O)cc1 (centres undefined),3.22% (inactive)
12,Cc1c(NC(=O)C2CCCCN2S(=O)(=O)c2ccc(Cl)cc2)c(=O)n(-c2ccccc2)n1C (centres undefined),-6.92% (inactive)
13,CC(C)(NC(=O)N1CCCC1)c1cccc(C(C)(C)NC(=O)N2CCCC2)c1,5.27% (inactive)
14,CC(C)NC(=O)c1ccc2c(c1)nnn2C,0.56% (inactive)
15,Cc1ccc(C(=O)CC2(O)C(=O)N(C)c3ccc(Br)cc32)c(C)c1 (centres undefined),-16.9% (inactive)
16,Cc1ccc(NC(=O)CN(c2ccc3c(c2)OCO3)S(=O)(=O)c2c(C)n[nH]c2C)cc1,1.52% (inactive)
17,COc1ccc(N2CCN(Cc3nc4c(c(=O)n(C)c(=O)n4C)n3Cc3ccccc3C)CC2)cc1,25.1% (inactive)
18,CN(C(=O)c1ccco1)c1nnc(C23CC4CC(CC(C4)C2)C3)s1,-0.595% (inactive)
19,CCCC(=O)C1=C(N(C)c2ccccc2)CC(C)(C)C(C(=O)OC)C1=O (centres undefined),1.22% (inactive)
